# Tested on: Trichuris muris adult worms
# Experiment: mean motility score (Paragon pixel variance) of adult worms (arbitrary units); higher = more motile worms, i.e. less anthelmintic effect; extreme values may be limits of the assay
# Conditions: 100 µM; 24 h
# Summary of the method: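 In 96-well plates, one adult Trichuris muris worm from infected NOD SCID mice went into each well with 100 μL RPMI-1640, antibiotics and drug at 100 μM (1% v/v DMSO). After 24 h at 37°C and 5% CO2, the plates were filmed on an automated phenotyping platform. Paragon pixel-variance analysis gave the motility score, which was averaged across replicate wells.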
row,SMILES,mean motility score
1,CC1=C(C(=O)O)N2C(=O)[C@@H](NC(=O)[C@H](N)c3ccccc3)[C@H]2SC1 [cephalexin],4830
2,CC(=O)Oc1cc(C(C)C)c(OCCN(C)C)cc1C.Cl [moxisylyte hydrochloride],1780
3,C[C@@H]1[C@H](O)[C@@H](C)/C=C/C=C/C=C/C=C/C=C/C=C/C=C/[C@H](O[C@@H]2O[C@H](C)[C@@H](O)[C@H](N)[C@@H]2O)C[C@@H]2O[C@](O)(C[C@@H](O)C[C@@H](O)[C@H](O)CC[C@@H](O)C[C@@H](O)CC(=O)O[C@H]1C)C[C@H](O)[C@H]2C(=O)O [amphotericin B],656
4,CCn1cc(C(=O)O)c(=O)c2cc(F)c(N3CCNCC3)cc21 [norfloxacin],1950

# Reference: the supplement of paper PMC10503962
